Hit rate of the full screen: of about 320,000 compounds, about 2,100 (0.66%) were called active. Another 53% or so got no clear call; they are omitted. The call rests on the fitted dose curve; in most records, active means well fitted inhibition curve with a large enough effect in the signal ratio, with a control signal flat (not every such curve was filed as active); inconclusive means small, poorly fitted or top-dose-only effect, or effect the other way, or a change in a side signal; inactive means flat fitted curve, though single readings scatter; the % refers to the signal ratio. Only a selection was taken, and actives are over-represented in it overall.

Among the data in PubChem BioAssay AID2685 (National Center for Advancing Translational Sciences (NCATS), 2010) are Potency and cell number change values, retold here.
Potency means the concentration at half of the fitted maximal effect.

A short description of this experiment: qHTS Assay for Lipid Storage Modulators in Drosophila S3 Cells.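 On cell number change: cells counted by Cell Tracker Red CMTPX staining in the red channel.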 The following applies: BODIPY lipid droplet fluorescence, 18-24 h, cells fed with added oleic acid; cell number change: measured here: cell count max response; series mostly up to 46.1 µM. In a few lines: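 Drosophila S3 cells got compounds at several concentrations plus oleic acid (400 uM solution). Laser-scanning cytometry with 488 nm excitation read lipid droplets at 500-530 nm and cells at 575-640 nm. Percent activity was relative to 20 uM Triacsin C.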
Consider `CN(C)C(=O)C(OC(=O)c1ccc2ccccc2n1)c1ccccc1` (configuration not stated), for which the Potency result is “inactive” and the cell number change was 16.5%. With `N#C/C(=C/c1ccccc1[N+](=O)[O-])c1nnc2n1CCCCC2`, the Potency entry is “inactive” and the cell number change was 5.26%. For `Cc1ccc2c(COC(=O)c3ccccc3Br)cc(=O)oc2c1` the same measures were “inactive” and 8.73%. On to `Cn1cc(CNC(=O)c2ccc(OC3CCN(Cc4ccccn4)CC3)cc2)cn1`, for which the Potency result is “inactive”.

As for `Cc1ccc(S(=O)(=O)N2CCC(C(=O)N[C@@H](C)C(=O)NCCc3ccccc3)CC2)cc1`, the Potency entry is “inactive” and the cell number change was 4.36%. Consider `Cc1ccccc1NC(=O)CN1C(=O)N/C(=C\c2ccc(N3CCOCC3)c(F)c2)C1=O`, for which the Potency entry is “inactive” and the cell number change worked out at -7.47%. For `CC(NC(=O)Cc1ccc(S(=O)(=O)N2CCOCC2)s1)c1ccc(Cl)c(Cl)c1` (configuration not stated), in that order: “inactive” and -8.77%.

Consider `Cc1cc(NC(=O)c2ccco2)ccc1NC(=O)c1ccco1`, for which the Potency entry was “inactive” and the cell number change worked out at 11.3%. `C/C(=C/Cc1c(O)cc2oc(C)cc(=O)c2c1O)COC1OC(CO)C(O)C(O)C1O` (configuration not stated): the Potency result was “inactive” and the cell number change was found to be 6.97%. As to `O=C(c1ccc(OC2CCN(CCc3ccccc3)CC2)cc1)N1CCCC(CO)C1` (configuration not stated), the Potency result is “inactive” and the cell number change is 4.02%.

As for `O=C(CCC1COc2ccccc2O1)NCC1COc2ccccc2O1` (configuration not stated), the Potency result is “inactive” and the cell number change was 8.2%. In the case of `Cc1cccc(N2CCN(C(=O)CC(NC(=O)c3ccccc3Cl)c3ccccc3)CC2)c1C` (configuration not stated), the Potency was 10.3 µM (active) and the cell number change turned out to be -1.65%. For `O=C(Nc1ccc(F)cc1)c1ccc2[nH]c(=O)c(=O)[nH]c2c1` the same measures were “inactive” and 25.6%. For `O=C(O)Cn1cc(C(=S)N2CCOCC2)c2ccccc21` the same measures were 23.1 µM (active) and -0.629%. Turning to `COc1ccc(NC(=O)c2cccc(N3C(=O)C4C5C=CC(C5)C4C3=O)c2)c(OC)c1` (configuration not stated), the Potency entry is “inactive” and the cell number change was determined as -15.9%. In the case of `COc1cccc(C(=O)COc2cccc(NC(=O)c3cccc([N+](=O)[O-])c3)c2)c1`, the Potency was 18.4 µM (active) and the cell number change was 20%. For `COc1ccc(CCNC(=O)c2cc3c(=O)n4ccccc4nc3n(CCCN3CCOCC3)c2=N)cc1OC`, in that order: “inactive” and 3.54%.

In the case of `Cc1cccc(NC(=O)CSc2nc3ccccc3o2)c1`, the Potency result is “inactive”. Regarding `Cc1cc(SC(C)C(=O)Nc2c(C)n(C)n(-c3ccccc3)c2=O)nc2ccccc12` (configuration not stated), the Potency entry is “inactive” and the cell number change came to -14.4%.

`Cc1cc(Cl)c2oc(C(=O)N(C)CC3CCOCC3)c(C)c2c1`: the Potency entry is “inactive” and the cell number change is -6.12%. Turning to `CC1CCCCN1C(=O)CSc1nnc2c(n1)[nH]c1ccccc12` (configuration not stated), the Potency was 0.58 µM (active) and the cell number change is 8.97%. Regarding `COc1ccc(CC(=O)NCC2CCCN(Cc3ccccc3Cl)C2)cc1` (configuration not stated), the Potency entry is “inactive” and the cell number change is -2.61%. Take `CCOC(CCn1c(SCC(=O)NC2CCCC2)nc2ccccc2c1=O)OCC`: the Potency result is “inactive” and the cell number change worked out at 7.57%. `O=C(CSc1ccccn1)N1CCN(c2ncc(C(F)(F)F)cc2Cl)CC1`: the Potency entry was “inactive” and the cell number change stood at 6.61%. Regarding `CCc1cc(C(=O)Nc2ncccc2O)sc1C`, the Potency entry is “inactive” and the cell number change was -6.68%. For `COC(=O)CCN(C(=O)c1ccc(OC(C)=O)cc1)c1ccccn1` the same measures were “inactive” and 6.03%. For `O=C(COc1cccc(C(F)(F)F)c1)Nc1cccnc1`, in that order: “inactive” and 28.7%. As to `CSc1nnc(-c2ccccc2)n1C`, the Potency result is “inactive” and the cell number change turned out to be -0.435%. For `Fc1cccc(COc2ccccc2CNc2ccccc2)c1`, in that order: “inactive” and -10%.

Regarding `Cc1cc(OC(C)C(=O)NCC2CCC(C(=O)O)CC2)c2c(C)cc(=O)oc2c1` (configuration not stated), the Potency entry is “inactive” and the cell number change is -0.291%.

With `COc1ccc(-c2ccc3c(c2)S(=O)(=O)c2cccc(C(=O)O)c2C3=O)cc1OC`, the Potency result was “inactive” and the cell number change was 0.722%. For `O=C1Nc2ncccc2OC1CCCl` (configuration not stated) the same measures were “inactive” and 11.9%. For `Cc1ccnc2nc(C(=O)Nc3nccs3)nn12` the same measures were “inactive” and -14.4%. For `COc1ccc(NS(=O)(=O)c2ccc(C(=O)OC(C)C(=O)N3CCOCC3)cc2)cc1` (configuration not stated), the Potency entry was “inactive” and the cell number change was -5.78%. For `COc1cccc(NC(C)(C)c2nnnn2-c2c(C)cccc2C)c1`, in that order: “inactive” and 12.6%. On to `Cc1cc(C)c(S(=O)(=O)N2CCOC2CNC(=O)C(=O)NCCCN2CCOCC2)c(C)c1` (configuration not stated), for which the Potency result was “inactive” and the cell number change amounted to 8.11%.

As for `Cc1ccc(NC(=O)CCc2c(C)nn(-c3ccc(N4CCCCC4)nn3)c2C)cc1`, the Potency entry was “inactive”.

Take `CN(C(=O)c1ccc(NC(=O)C2CC=CCC2C(=O)O)cc1)c1ccccc1` (configuration not stated): the Potency result is “inactive” and the cell number change is 2.31%. Consider `CN1CCc2nc(NC(=O)c3cccc(S(=O)(=O)N4CCc5ccccc54)c3)sc2C1`, for which the Potency entry is “inactive” and the cell number change was 12.6%. For `C=CCn1c(SCc2nc3ccccc3nc2C)nnc1-c1ccoc1C`, the Potency entry is “inactive” and the cell number change worked out at -18.3%. As for `CC(C)(C)c1ccc(NC(=O)Nc2ccc3ccccc3n2)cc1`, the Potency result is “inactive” and the cell number change was 14.5%.

`CCOC(=O)CN(C(=O)CSc1nnc(CNc2ccc(C)cc2C)n1CC)c1ccccc1`: the Potency result is “inactive” and the cell number change was -14.6%. For `CCc1c(C)sc(NC(=O)C2CC2)c1C(=O)OC(C)C` the same measures were 1.3 µM (active) and -47.8%. For `CCn1c(=O)c(=O)[nH]c2c(=O)oc3ccc(S(=O)(=O)Nc4ccccc4)cc3c21` the same measures were 13 µM (active) and -26.4%. For `CCn1cc(CN2CCN(Cc3ccc(OC)c(C)c3C)C(CCO)C2)c(C)n1` (configuration not stated), in that order: “inactive” and 2.86%.

As to `C[C@H](NC(=O)OCc1ccccc1)c1nnc([C@H](C)NC(=O)OCc2ccccc2)o1`, the Potency entry was “inactive” and the cell number change turned out to be 2.65%. Turning to `Cc1ccc(NC(=O)c2c(F)cccc2Cl)cc1NS(C)(=O)=O`, the Potency result is “inactive” and the cell number change was 5.84%.

`O=C(Nc1ccon1)c1ccccc1F`: the Potency was 23.1 µM (active) and the cell number change is -7.37%. For `CCOc1ccc(-c2cc(N3C(=O)Nc4ccccc4N3O)on2)cc1`, in that order: 23.1 µM (active) and 24.4%. For `O=C1CC(N2CCN(c3ccccc3)CC2)C(=O)N1CCc1ccccc1` (configuration not stated) the same measures were “inactive” and 0.673%. For `Cn1c(SCC(=O)N2CCN(c3ccccc3)CC2)nnc1-c1ccccc1`, in that order: “inactive” and 1.56%. `COc1cc(C(=O)NCCc2ccc(F)cc2)c([N+](=O)[O-])cc1OC`: the Potency result was “inactive”. With `O=C(Nc1ccc(COc2ccccc2)cc1)c1cccc([N+](=O)[O-])c1`, the Potency result was “inactive” and the cell number change was -16.9%.

In the case of `CCC(=O)Nc1cc(=O)[nH]c2ncnn12`, the Potency result is “inactive” and the cell number change came to -14.7%.

With `Cc1cc(C(F)(F)F)c2c(N)c(C(=O)NC3CC3)sc2n1`, the Potency was 17.8 µM (active) and the cell number change was -6.29%. For `CCc1ccccc1NC(=O)COC(=O)c1cccs1`, the Potency entry was “inactive” and the cell number change was -3.91%. For `COc1ccc(C(=O)N/C(=C\c2cn(C)c3ccccc23)C(=O)N2CCN(C)CC2)cc1` the same measures were “inactive” and 12.5%.

Take `CCCCN(C(=S)NC(=O)c1ccccc1)c1c(N)n(Cc2ccccc2)c(=O)[nH]c1=O`: the Potency result was “inactive” and the cell number change turned out to be -12.7%. In the case of `CN(CCOc1ccc(F)cc1)Cc1ccccc1`, the Potency entry is “inactive” and the cell number change is 11.7%. For `CCOC(=O)Cn1c(=O)c2c(nc3n2CCS3)n(C)c1=O` the same measures were “inactive” and 2.48%. With `O=C(N/N=C/c1ccco1)c1cc(-c2ccccc2)nc2ccccc12`, the Potency is 29.1 µM (active) and the cell number change is -7.31%. With `Cc1cc(Nc2ccccc2)nc(NCc2ccccc2)n1`, the Potency is 8.2 µM (active) and the cell number change stood at -27.7%. For `Cc1cc(C)c(NC(=O)CN2C(=O)CC(C)S(=O)(=O)c3ccccc32)c(C)c1` (configuration not stated), the Potency entry was “inactive” and the cell number change is 13.7%.
